This experiment concerns VDR:RXRa (NR concentration 270 nM, RXRa partner concentration 90 nM). The experiment is described as follows: PBM binding z-score (relative to random genomic background probes); higher = stronger binding; sequences stand for … in GC…GCGATTGACAGCGTAGAATGAAGG
The procedure: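 Protein-binding microarray (Agilent 4x180K custom design, double-stranded 60-nt probes: 5' GC cap, 34-nt variable region, 24-nt constant primer region; full probe sequence given). Purified or IVT nuclear receptor:RXRα heterodimers (3:1 NR:RXRα, mostly 270:90 nM) or homodimers were incubated for 1 h in PBS with 2% milk and no ligand, then detected with Alexa488 antibodies. Fluorescence from o1-orientation probes (~5 replicates averaged) was converted to z-scores against 500 random hg19 background probes. Variable regions are seed direct-repeat (DR0–DR5) sites, all their single-nucleotide variants and half-site ablations.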
For GCTATTTGGTCAGTAAAAGGTCACACACCGGTCG, the PBM binding z-score is 4.32.

Turning to CGAACTAGGTCAAGGACAATGAATCTCCGCACGC, the PBM binding z-score was 1.49. Take AGAATGAGGTTGAGATCAGGGAAACAGAATACAT: the PBM binding z-score was found to be 0.141. As to CCTGCTAGGTCAATGGTAAGCTAAAGCAGCTCGC, the PBM binding z-score is 0.595. In the case of CGTCAAAGTTCAAGGTAACCTAACAGAAAGCAGC it was 3.96; in that of TCTCGGAGGACACGAAAGGTCAGGGCTCGACATC, 3.43. In the case of AGAATGAGGTTATTAAGATCAGGCAATTGCGGTC it was 2.48; in that of TCTTGTAGATCAACAGGAGGCTAAGAAAGATCGA, -0.0159. CCGACTGGAGCATAAGGTTACCATAAGCCAGCCC registered a PBM binding z-score of 0.0802. As for CCGAGTAGCTTATGGGGCATTCAGGCAACGGTGA, the PBM binding z-score was -0.651.

Take CCGAGTAGGTTATGGAGCATTCAGGCAACGGTGA: the PBM binding z-score is -0.239. The sequence ATATGTAGGTTACATCCGGGTCAATCAGGCTATG displayed a PBM binding z-score of 3.59. In the case of AGTCACAGTTCAGGACGAGGTAACGTAAAGCACG it was 1.12.

In the case of CAAACTAGGTTACCGGAAGGTCAAAGTCCGCATG, the PBM binding z-score is 4.16. Next, CCTCGGAGGACAATAGGAGGTCAGAGCTGCCAGA: 1.51. In the case of TCTAGCAGGCCGGAGGGTCACTCAAGAGGTACGG, the PBM binding z-score was 1.03. In the case of GCAGACAGGTGAAACGCAGGTTACTCAGGGTGGC it was -0.128; in that of CAAACTAGGTCACCGGAAGGTCCAAGTCCGCATG, 3.1.

On to ATCTCTCGGTAAAAGTTCAGTGAATCCCGAGGAT, for which the PBM binding z-score was 1.03. In turn, TCTGCTAGGACAGTTGGTCAGCTAACGAGCTGCC displayed a PBM binding z-score of -0.792. In the case of CCGACTGGGGCATACGGTTACCATAAGCCAGCCC it was -0.577. The sequence CCGAGTAGGTTACGGGGCATTCAGGCAACGGTGA displayed a PBM binding z-score of 0.208.

Sequence ACTGGGAGGACAAAGGTCAGAGCTACGCCAGTGA returned a PBM binding z-score of 3.73.

Consider GCTAGGTGGTCAGTAAAAGGTCACACACCGGTCG, for which the PBM binding z-score is 4.22.

In turn, GCTAGTTGGTCAGTAAAAGGTAACACACCGGTCG returned a PBM binding z-score of 0.0911. GCGACTGGGGCAAAGCAGGTTACCAAAAGGTTGG had a PBM binding z-score of 0.136. TCTTGTAGATCAATAGAGGTTAAGAAAGTGCGCT returned a PBM binding z-score of 1.8.

The sequence CCTATTAGTTGACTATAAGGGCAACCGAAGCTCG returned a PBM binding z-score of 0.181. Turning to ACTAGCAGGCCAAGTTTGGGTCACACAAACAAAG, the PBM binding z-score came out at 0.933. In the case of CTCGAAAGCTCGGTTGAGGTGAGTATACGGATAA it was -0.326; in that of CCAGACCGGTGAAAGGTAACTCAGTCTGGTACGC, 0.137; in that of ATATCTAGGTAACCAAGTTCAGTGAATGCCGAAC, 3.97. Next, TAGCCTAGGTCATGGGCCAATATACCACGCGAAC: 2.06; ATCGAAAGGTCGTGAGGTTAGTATACAGAAAGGC: 4.66; GGAACAAGGGCATTCGAGTTGATAGCATGGCGAT: 3.12.

Sequence TCTGCTAGGTCAACGATGTTCAGCTAATCTGCTA showed a PBM binding z-score of 1.67.

On to TCTATTAGTTGAGTAGGGCAACCGAAACAGCGGA, for which the PBM binding z-score was -0.07. In the case of GCTTACGGGTCAAAGGCTATAGCATGAATAGAAT, the PBM binding z-score amounted to 3.47. Next, CCGACTAGGGCAGAAAGGTTACCATACCATCCGG: 1.13; AGAACGAGGCCACGCTGAGTTGATAGCAGAGTAG: 0.045.

(Values after the supplement of paper PMC6555819.)
